Where “and” joins values, the source holds several entries; their conditions need not be identical. Equal values may be shown once. Results filed as inconclusive are left out. Calls of active or inactive are those of the source. Unless noted, calls come from the whole dose curve; as a rule, active = well fitted curve in the direction sought with a large enough effect; inconclusive = small, poorly fitted or top-dose-only effect, or another doubt; inactive = no such curve, though single readings can be large; an effect the other way counts as inactive or inconclusive.
What was measured:
[1] = Cell Viability - BJ (AID 421; calls by dose curve;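 note: potency is the fitted concentration of half-maximal effect; cells exposed to compound for 40 hours at 37 °C before readout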); details: BJ fibroblast viability, qHTS
Outline: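 Cytotoxicity as drop in intracellular ATP (CellTiter-Glo, 20 min RT) after 40 hr compound exposure of BJ fibroblasts at 37 °C. Titrations scaled between DMSO and 100 uM tamoxifen, Hill-fitted for AC50.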

[2] = Cell Viability - HepG2 (AID 433; calls by dose curve;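 note: potency is the fitted concentration of half-maximal effect; potency for ATP loss meaning cytotoxicity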); details: qHTS
Outline: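 Read-out is luciferase-based quantitation of cellular ATP as a measure of viable HepG2 cells after 40 h treatment at 37 °C. Signal decrease is scaled between DMSO-only and 100 uM tamoxifen controls, with AC50 fitted by the Hill equation.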

[3] = Cell Viability - MRC5 (AID 434; calls by dose curve;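 note: potency is the fitted concentration of half-maximal effect; potency reflects cytotoxicity seen as loss of intracellular ATP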); details: MRC5 lung fibroblast viability, qHTS
Outline: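 qHTS cytotoxicity in human lung fibroblast MRC5 cells; 40 hr treatment, 37 °C; cellular ATP by luciferase luminescence; DMSO = 0%, 100 uM tamoxifen = 100% inhibition; Hill-fit AC50.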

[4] = Cell Viability - NIH 3T3 (AID 541); details: NIH 3T3 cell viability, qHTS; activity change, negative = cytotoxicity: at 92.2 µM (top of the series);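 note: plate controls were DMSO alone for no effect and tamoxifen positive control for full effect; nearly all actives have a fitted effect of over 25% in size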
Outline: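 Luminescent ATP signal (CellTiter-Glo) served as the viability read-out after NIH 3T3 cells were exposed to compounds over a concentration range for 40 hr at 37 °C. Hill-equation modelling of concentration-response data gave AC50.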

[5] = Cell Viability - HUV-EC-C (AID 542); details: HUV-EC-C endothelial cell viability, qHTS; series mostly up to 92.2 µM; note: % is set by controls: 0 for no effect and ±100 for the full control effect; nearly all actives have a fitted effect of over 35% in size
Outline: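 qHTS cytotoxicity: HUV-EC-C, 1000 cells/well, 5 hr settle, compound 40 hr 37 °C, CellTiter-Glo, luminescence. AC50 via Hill equation.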

[6] = Cell Viability - H-4-II-E (AID 543); details: H-4-II-E rat hepatoma viability; series mostly up to 92.2 µM; note: % is set by controls: 0 for no effect and ±100 for the full control effect; nearly all actives have a fitted effect of over 35% in size
Outline: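 Luminescent ATP signal (CellTiter-Glo) served as the viability read-out, with cytotoxicity seen as a concentration-dependent ATP drop. Cells were treated for 40 hours in complete medium. AC50 values derive from Hill-equation modelling.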

[7] = Cell Viability - SH-SY5Y (AID 544); details: SH-SY5Y neuroblastoma cell viability; viability change, negative = cytotoxic: at 92.2 µM (top of the series); note: nearly all actives have a fitted effect of over 55% in size
Outline: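 Luminescent ATP read-out (CellTiter-Glo) measures loss of viable SH-SY5Y neuroblastoma cells after 40 hr compound exposure at 37 °C. AC50 values derive from standard Hill modelling of qHTS concentration-response data.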

[8] = Cell Viability - Renal Proximal Tubule (AID 545); details: renal proximal tubule cells viability; at 91.7 µM (top of the series), primary cells of rat origin unless noted; note: nearly all actives have a fitted effect of over 40% in size
Outline: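 Luminescent ATP signal (CellTiter-Glo) served as the viability read-out after 40 hr compound exposure of freshly isolated rat proximal tubule cells at 37 °C. Concentration-dependent ATP loss was fitted with the Hill equation to give AC50.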

[9] = Cellular Toxicity (caspase-3) HepG2 (AID 654); details: HepG2 caspase-3 activation, luminescence, 0% = DMSO only, 100% = tamoxifen; series mostly up to 92.2 µM;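 note: cells exposed to compound for 16 hours before reading; 0% = DMSO alone and 100% = caspase signal from 100 µM tamoxifen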
Outline: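 Cells plated 5 hr at 37 °C, compound added, incubated 16 hr at 37 °C. Caspase-Glo 3/7 reagent followed, 20 min at room temperature, then luminescence read. Activation scored as signal increase; AC50 from Hill fit.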

[10] = Cellular Toxicity (caspase-3) Jurkat (AID 655); details: Jurkat caspase-3 activation, luminescence, DMSO = 0%, tamoxifen = 100%; at 92.2 µM (top of the series);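 note: cells exposed to compound for 16 h at 37 °C before reading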
Outline: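 5000 Jurkat cells/well; compound 16 hr, 37 °C; Caspase-Glo 3/7 added, 20 min RT; luminescence read. Norm: DMSO = 0%, tamoxifen 100 uM = 100%. AC50, Hill model.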

[11] = Cellular Toxicity (caspase-3) HUV-EC-C (AID 656); details: HUV-EC-C cells, caspase-3 activation (apoptosis), vehicle = 0, 100 µM tamoxifen = 100%; series mostly up to 92.2 µM
Outline: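 qHTS; HUV-EC-C, 1000 cells/well; 5 hr settle, 16 hr cmpd, 37°C; Caspase-Glo 3/7, 20 min RT; luminescence. Norm: DMSO = 0%, tamoxifen 100 uM = 100%. Hill-fit AC50.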

[12] = Cellular Toxicity (caspase-3) SHSY5Y (AID 657); details: SH-SY5Y caspase-3 activation, DMSO zero, 10 µM staurosporine = 100%; series mostly up to 91.7 µM;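 note: cells exposed to compound for 16 hours at 37 °C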
Outline: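 qHTS, SH-SY5Y, 1500 cells/well, 5 h pre-incubation 37 °C; compound 16 h 37 °C; Caspase-Glo 3/7 1 h RT; luminescence. Norm.: DMSO = 0, 10 uM staurosporine = 100%. Hill fit → AC50.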

[13] = Cellular Toxicity (caspase-3) BJ (AID 658); details: BJ fibroblasts, luminescence, normalized: DMSO 0%, staurosporine 100%; series mostly up to 91.7 µM
Outline: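 Readout: Caspase-Glo 3/7 luminescence increase in BJ cells after 16 hr treatment at 37 °C. Staurosporine and tamoxifen served as positive controls; AC50 values came from Hill modelling of data normalized to DMSO and 10 uM staurosporine.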

[14] = Cellular Toxicity (caspase-3) MRC-5 (AID 659); details: MRC-5 cells, luminescence, normalized: DMSO 0%, 10 µM staurosporine 100%; series mostly up to 91.7 µM
Outline: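 Concentration-dependent caspase 3/7 activation is measured in human normal lung fibroblasts (MRC-5) following 16-hour treatment. AC50 values come from standard Hill-equation modeling of luminescence normalized to DMSO and 10 uM staurosporine.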

[15] = Cellular Toxicity (caspase-3) SK-N-SH (AID 661); details: SK-N-SH caspase-3 activation, qHTS, DMSO as zero, staurosporine as full; series mostly up to 91.7 µM
Outline: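 Human neuroblastoma SK-N-SH, 1500 cells/well, 5 hr pre-incubation, then compound 16 hr, 37 °C. Caspase-Glo 3/7 reagent, 1 hr RT, luminescence. Norm. to DMSO/10 uM staurosporine; Hill-fit AC50.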

[16] = Cellular Toxicity (caspase-3) H-4-II-E (AID 663); details: H-4-II-E rat hepatoma, scaled: DMSO 0%, 100 µM tamoxifen 100%; series mostly up to 92.2 µM;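 note: cells exposed to compound for 16 hr before readout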
Outline: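 Apoptosis induction is scored as increased luminescence from caspase 3/7 substrate cleavage in rat hepatoma H-4-II-E cells exposed to compound for 16 hr. Activity is scaled between DMSO and 100 uM tamoxifen.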

[17] = Cellular Toxicity (caspase-3) Hek293 (AID 664); details: HEK293 caspase-3 activation, DMSO = 0%, 100 µM tamoxifen = 100%; series mostly up to 92.2 µM;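 note: cells exposed to compound for 16 h at 37 °C before readout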
Outline: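 Cells plated, 5 hr at 37 °C; compounds added; 16 hr at 37 °C; Caspase-Glo 3/7 reagent, 20 min RT; luminescence read. Activation expressed relative to DMSO and 100 uM tamoxifen, AC50 by Hill model.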

[18] = Cellular Toxicity (caspase-3) Renal Proximal Tubule (AID 667); details: renal proximal tubule cells; at 91.7 µM (top of the series), primary cells freshly taken from rat, solvent-only wells 0%, staurosporine 100% unless noted;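 note: cells exposed to compound for 16 hours at 37 °C before detection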
Outline: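 AC50 derived by standard Hill fit of concentration-response data, normalized between DMSO basal and 10 uM staurosporine as 100% stimulation. Cells: primary rat kidney proximal tubule, 16 h treatment at 37 °C.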

[19] = qHTS Assay for Identification of Small Molecule Inducers of Hypoxia Response (AID 2120; active = well fitted curve in the direction sought with a large enough effect in the signal ratio, with a control signal flat, not every such curve was filed as active; the % refers to the signal ratio; note: 0% is about no effect); details: hypoxia response reporter cells, beta-lactamase ratio readout; series mostly up to 104 µM
Outline: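 ME-180 HRE-bla cells plated in Opti-MEM/0.5% dialyzed FBS, rested 4-5 h, then dosed with compound titrations by pin tool. After 17 h at 37 degrees C, CCF4 dye loaded 2.5 h at RT; 460/530 nm ratio gave %Activity and AC50.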

[20] = molecular target: Peroxisome proliferator-activated receptor alpha (Homo sapiens) (UniProt Q07869); assay: qHTS assay for small molecule agonists of the peroxisome proliferator-activated receptor alpha (PPARalpha) signaling pathway (AID 651778); details: PathHunter PPARalpha complementation, chemiluminescence, 6 h; active compounds read high; note: % of control where 0% means no effect
Outline: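 Chemiluminescence from complemented enzyme reported PPARalpha activation in cells after 6 hr of compound treatment at 37 C. The detection reagent was incubated for 60 min at room temperature, and compounds were scored as agonists.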

Chain of Peroxisome proliferator-activated receptor alpha (Homo sapiens) (Q07869 whole entry, looked up): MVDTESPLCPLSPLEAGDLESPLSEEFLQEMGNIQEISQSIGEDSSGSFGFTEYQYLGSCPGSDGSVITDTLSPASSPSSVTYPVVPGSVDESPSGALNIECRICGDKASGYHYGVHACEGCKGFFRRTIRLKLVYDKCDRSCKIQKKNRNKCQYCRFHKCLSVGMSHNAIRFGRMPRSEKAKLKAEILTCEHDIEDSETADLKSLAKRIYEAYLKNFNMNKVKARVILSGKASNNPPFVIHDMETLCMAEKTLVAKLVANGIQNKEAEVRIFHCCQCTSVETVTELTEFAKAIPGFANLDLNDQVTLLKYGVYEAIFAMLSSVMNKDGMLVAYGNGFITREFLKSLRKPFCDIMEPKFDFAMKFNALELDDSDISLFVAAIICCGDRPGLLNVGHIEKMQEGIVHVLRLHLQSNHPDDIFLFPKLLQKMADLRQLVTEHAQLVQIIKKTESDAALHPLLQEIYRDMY

CCOP(=S)(OCC)Oc1ccc([N+](=O)[O-])cc1
inactive: Potency [1] > 92 µM | Potency [2] > 92 µM | Potency [3] > 92 µM | activity change, negative = cytotoxicity [4] -19.3% | Potency [5] | Potency [6] | Potency [7] | activity change, negative = cytotoxicity [8] -6.62% and -2.54% | outcome [9] | caspase-3 activation [10] -2.23% and 0.755% | outcome [11] | outcome [12] | outcome [13] | outcome [14] | outcome [15] | outcome [16] | outcome [17] | caspase-3 activation [18] 14.9% and 4.17% | outcome [19] | max response [20] -0.408% and 4.67% and -3.29%

Clc1ccc2ccccc2c1
inactive: Potency [1] > 92 µM | Potency [2] > 92 µM | Potency [3] > 92 µM | activity change, negative = cytotoxicity [4] 7.96% | Potency [5] | Potency [6] | Potency [7] | activity change, negative = cytotoxicity [8] -5.07% | outcome [9] | caspase-3 activation [10] 0.888% | outcome [11] | outcome [12] | outcome [13] | outcome [14] | outcome [15] | outcome [16] | outcome [17] | caspase-3 activation [18] 7.88% | outcome [19] | max response [20] 0.9%

Cc1ccc([N+](=O)[O-])cc1C
inactive: Potency [1] > 92 µM | Potency [2] > 92 µM | Potency [3] > 92 µM | activity change, negative = cytotoxicity [4] -7.46% | Potency [5] | Potency [6] | Potency [7] | activity change, negative = cytotoxicity [8] -10.6% | outcome [9] | caspase-3 activation [10] -0.46% | outcome [11] | outcome [12] | outcome [13] | outcome [14] | outcome [15] | outcome [16] | outcome [17] | caspase-3 activation [18] -2.52% | outcome [19] | max response [20] -4.21% and -1.01%

CCCSC(=O)Cl
inactive: Potency [1] > 92 µM | Potency [2] > 92 µM | Potency [3] > 92 µM | activity change, negative = cytotoxicity [4] -26.8% | Potency [5] | Potency [6] | Potency [7] | activity change, negative = cytotoxicity [8] -6.97% | outcome [9] | caspase-3 activation [10] 0.745% | outcome [11] | outcome [12] | outcome [13] | outcome [14] | outcome [15] | outcome [16] | outcome [17] | caspase-3 activation [18] 5.81% | outcome [19] | max response [20] -0.0229%

O=[N+]([O-])c1ccc(Cl)c(Cl)c1
inactive: Potency [1] > 92 µM | Potency [2] > 92 µM | Potency [3] > 92 µM | activity change, negative = cytotoxicity [4] -16.5% | Potency [5] | Potency [6] | Potency [7] | activity change, negative = cytotoxicity [8] -5.41% [at 91.7 µM] | outcome [9] | caspase-3 activation [10] 0.916% | outcome [11] | outcome [12] | outcome [13] | outcome [14] | outcome [15] | outcome [16] | outcome [17] | caspase-3 activation [18] 4.74% [at 91.7 µM] | outcome [19] | max response [20] -3.39%

Cc1ccc(O)c(C)c1
inactive: Potency [1] > 92 µM | Potency [2] > 92 µM | Potency [3] > 92 µM | activity change, negative = cytotoxicity [4] 3.22% | Potency [5] | Potency [6] | Potency [7] | activity change, negative = cytotoxicity [8] -11.8% [at 91.7 µM] | outcome [9] | caspase-3 activation [10] 2.67% | outcome [11] | outcome [12] | outcome [13] | outcome [14] | outcome [15] | outcome [16] | outcome [17] | caspase-3 activation [18] -3.58% [at 91.7 µM] | outcome [19] | max response [20] -1.5% and -1.55% and 1.86%

CCOc1ccc(N)cc1
inactive: Potency [1] > 92 µM | Potency [2] > 92 µM | Potency [3] > 92 µM | activity change, negative = cytotoxicity [4] -11.8% | Potency [5] | Potency [6] | Potency [7] | activity change, negative = cytotoxicity [8] -1.23% | outcome [9] | caspase-3 activation [10] -0.901% | outcome [11] | outcome [12] | outcome [13] | outcome [14] | outcome [15] | outcome [16] | outcome [17] | caspase-3 activation [18] -17.4% | outcome [19] | max response [20] 3.04%

ClCBr
inactive: Potency [1] > 92 µM | Potency [2] > 92 µM | Potency [3] > 92 µM | activity change, negative = cytotoxicity [4] -20.5% | Potency [5] | Potency [6] | Potency [7] | activity change, negative = cytotoxicity [8] -6.27% | outcome [9] | caspase-3 activation [10] -0.634% | outcome [11] | outcome [12] | outcome [13] | outcome [14] | outcome [15] | outcome [16] | outcome [17] | caspase-3 activation [18] -5.04% | outcome [19] | max response [20] -7.14%

Nc1ccc(Br)cc1
inactive: Potency [1] > 92 µM | Potency [2] > 92 µM | Potency [3] > 92 µM | activity change, negative = cytotoxicity [4] -14.1% | Potency [5] | Potency [6] | Potency [7] | activity change, negative = cytotoxicity [8] -3.48% | outcome [9] | caspase-3 activation [10] 5.03% | outcome [11] | outcome [12] | outcome [13] | outcome [14] | outcome [15] | outcome [16] | outcome [17] | caspase-3 activation [18] -0.502% | outcome [19] | max response [20] -1.52%

— PubChem BioAssay (NCATS)
